# From PubChem BioAssay
# Compounds with a hit are over-represented: about 3.7% of the library has one in this group of screens.
# PfHsp90 yeast 2 – growth inhibition of PfHsp90-expressing yeast, primary screen, antimalarial PfHsp90 inhibitor project, S. cerevisiae, BacTiter-Glo luminescence, single point, set 2 | actives 0.32% (n = 310,000) | inhibition, % at 9.4 µM | BacTiter-Glo ATP, 48 h; yeast lacking PDR1 and PDR3 efflux regulators;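 active = every replicate shows inhibition above about 80%, whatever the replicate mean, limit read from the data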;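 note: 0% = DMSO neutral controls and 100% = 20 µM radicicol positive controls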
# tim10-1 inh – growth inhibitors of tim10-1 mutant yeast, primary screen, luminescence, uHTS; S. cerevisiae tim10-1 ts strain growth, BacTiter-Glo, 24 h; inhibition, % at 20 µM; actives 2.2% (n = 330,000); AID 463190, 2010;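 active = inhibition of at least 40%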;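 note: mutant grown at 25 °C; 0% = DMSO wells with yeast and 100% = wells holding no yeast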
# V-ATPase pH – regulators of yeast V-ATPase proton pumping, primary screen, pHLuorin cytosolic pH fluorescence; S. cerevisiae; response, % at 10 µM; actives 0.37% (n = 350,000); AID 504577, 2011; in the data active = response mostly above about 7.3%, no sharp cut-off; inactive = mostly below about 5.4%; note: actives read high
# TIM10 inh – growth inhibitors of isogenic TIM10 control yeast, primary screen, counter-screen for tim10-1 yeast inhibitor project, luminescence, uHTS; S. cerevisiae TIM10 strain growth, BacTiter-Glo luminescence, 24 h; inhibition, % at 10 µM; actives 1.4% (n = 330,000); AID 463195, 2010;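 active = inhibition of 40% or more at the single tested concentration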;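 note: wild-type TIM10 isogenic control strain grown at permissive 25 °C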
# tim23-1 inh – growth inhibitors of tim23-1 mutant yeast, primary screen, luminescence, uHTS; S. cerevisiae tim23-1 growth, BacTiter-Glo luminescence, 24 h; inhibition, % at 20 µM; actives 1.3% (n = 330,000); AID 463212, 2010;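 active = growth inhibition of the mutant yeast at or above 50%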;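 note: temperature-sensitive mutant grown at 25 °C; plate controls were DMSO-treated mutant yeast for no effect and medium wells lacking yeast for full effect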
# tim10-1 conf – growth inhibitors of tim10-1 mutant yeast, confirmation, single concentration, luminescence, S. cerevisiae. shares compounds with tim10-1 inh. actives 56% (n = 7,400). inhibition, % at 20 µM. AID 463213, 2010. S. cerevisiae tim10-1 ts strain growth, BacTiter-Glo, 24 h;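 active = inhibition of yeast growth at or above a set limit in either of two repeat tests at 20 µM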;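 note: tim10-1 mutant grown at permissive 25 °C to find synthetic lethal compounds; 0% = DMSO yeast wells and 100% = medium wells without yeast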
# tim10 confirm – growth inhibitors of wild-type TIM10 yeast, confirmation, counter-screen for tim10-1 synthetic lethality project, single concentration, luminescence, S. cerevisiae. shares compounds with TIM10 inh. actives 63% (n = 4,600). AID 463215, 2010. inhibition, % at 10 µM. S. cerevisiae tim10 strain growth, BacTiter-Glo luminescence, 24 h;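 active = inhibition of yeast growth at or above a set limit in either of two replicates at 10 µM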;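 note: this counterscreen used the strain with wild-type TIM10; 0% = yeast with DMSO and 100% = medium wells lacking yeast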
# An asterisk follows results filed as active; nt = no result shown.
SMILES,PfHsp90 yeast 2,tim10-1 inh,V-ATPase pH,TIM10 inh,tim23-1 inh,tim10-1 conf,tim10 confirm
Cc1cc(Cl)ccc1OCC(=O)Nc1nc(-c2cccs2)cs1,-24.4,48.8*,-3.0,43.5*,21.6,40.7*,-15.6
CCC(=O)NC(c1ccc(C)cc1)c1cc([N+](=O)[O-])c2cccnc2c1O (configuration not stated),5.1,nt,0.0,nt,nt,nt,nt
Cc1cc(NC(=O)c2nn(C)c(C)c2Br)no1,-5.8,-10.8,0.6,11.3,-0.1,nt,nt
COc1cccc(C(=O)NC2CCCc3c2cnn3-c2ccc(C)c(C)c2)c1OC (configuration not stated),-5.1,30.7,-1.6,1.8,28.1,nt,nt
CCOC(=O)c1sc(NC(=O)C2CCC2)cc1C,-7.3,43.7*,-1.4,55.1*,49.2,41.7*,35.6*
CC1(C)C(=O)C2(CCCCC2)C(=O)OC1c1ccc(O)cc1 (configuration not stated),18.7,45.6*,1.2,43.7*,48.8,38.3*,42.5*
Cc1ccc(O)c(-c2cc3ccccc3[nH]2)c1,-10.0,52.7*,-2.1,45.9*,7.7,39.9*,46.6*
Nc1c(C(=O)c2ccccc2)oc2ccc(Br)cc12,-35.5,44.9*,1.8,52.1*,28.9,17.9,33.5*
COc1ccc(C(=O)Nc2ccccc2C(=O)N/N=C/c2cccc3ccccc23)cc1,nt,59.9*,-2.3,56.3*,47.3,57.0*,37.2*
Cc1cc(C(=O)CCl)c(C)n1-c1cccc(S(=O)(=O)N2CCOCC2)c1,nt,47.6*,nt,45.6*,37.6,30.4*,46.1*
CC1CN(C(=O)Nc2cccc(C(F)(F)F)c2)CC(C)O1 (configuration not stated),-26.1,21.8,-0.1,18.4,49.0,nt,nt
O=[N+]([O-])c1ccc(C2=NN(CCO)C(=Nc3ccc(OC(F)(F)F)cc3)SC2)cc1,-6.8,44.7*,-4.6,44.8*,47.7,14.9,32.1*
COC(=O)C(=C/C(C)=C/c1cccnc1)C(=O)OC,35.5,50.5*,0.5,49.9*,42.4,41.1*,46.0*
COC(=O)Nc1ccc(S(=O)(=O)N2CCC(Cc3ccccc3)CC2)cc1,-22.6,45.0*,7.1,44.5*,41.1,39.8*,17.0
C=C(C)C1CC=C(C)/C(=N/NC(=O)CNc2ccc(C)cc2C)C1 (configuration not stated),-2.9,nt,2.7,nt,nt,nt,nt
c1csc(C2Nc3cccc4cccc(c34)N2)c1,-5.1,53.1*,1.0,48.3*,40.3,51.6*,-2.0
O=C1CCC2c3[nH]c4ccccc4c3CCN12 (configuration not stated),nt,nt,-4.5,nt,nt,nt,nt
COc1cc(/C=C2/N=C(C3CCCCC3)OC2=O)cc(OC)c1OC,-25.8,43.2*,-0.2,43.7*,39.4,33.2*,29.1
CC1CCN(c2cc(C#N)c(C#N)cc2[N+](=O)[O-])CC1,nt,13.9,-2.2,2.9,-11.7,nt,nt
Cc1noc(C)c1C(=O)Nc1nc(C23CC4CC(CC(C4)C2)C3)cs1,-19.7,52.4*,1.6,48.2*,43.8,37.8*,39.0*
COc1ccc(CC(=O)c2ccc(O)cc2O)cc1,1.1,39.5,4.0,10.2,49.9,nt,nt
O=C(/C=C/c1ccc(Cl)cc1Cl)c1ccc[nH]1,-4.1,46.8*,0.2,54.3*,18.4,39.0*,39.8*
CN(C)c1ccc(C2Nc3cccc4cccc(c34)N2)cc1,-7.4,57.2*,-4.4,66.1*,40.4,57.8*,67.2*
CCCCn1c(O)c(/C=C2\C=NN=C2c2ccccc2)sc1=S,0.3,38.3,3.1,9.0,28.9,nt,nt
O=C(Nc1ccccc1)Nc1n[nH]c2nnc(-c3ccccc3)c(-c3ccccc3)c12,1.1,11.5,1.6,22.6,25.8,nt,nt
Cc1ccc(C(=O)NCCCNC(=O)Cc2ccccc2)cn1,-16.5,16.9,2.5,-3.6,22.4,nt,nt
N#CC1C(=N)Cc2ccccc2-c2ccccc21 (configuration not stated),-114.9,nt,0.1,nt,nt,nt,nt
COc1ccc2nc(C)cc(NCc3ccc(F)cc3)c2c1,11.9,14.8,-1.6,-5.1,13.8,nt,nt
